This is a sample that favours compounds with a hit; in the whole collection about 2.1% have one here.
Ecoli rRNA inh: reduced GFP signal of wild-type E. coli, primary screen, bacterial rRNA inhibitor project, GFP/RFP fluorescence, OD600, single point; E. coli WT GFP vs humanized-ribosome RFP mutants, 24 h; active compounds read low; DMSO median 0, no signal -100; GFP signal change (wild-type ribosome), % (concentration not given with the values); 1.6% of 350,000 active; AID 720706, 2013;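 active = significant combined selectivity score with lowered wild-type GFP, culture density cut under 30%, mutant RFP and density less affected; inactive = any of these conditions unmet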
PvdQ inh: P. aeruginosa PvdQ acylase inhibitors, primary screen, biochemical, fluorescence, plate reader and imaging, single point | AID 488965, 2010 | PvdQ acylase [Pseudomonas aeruginosa LESB58] | 0.063% of 340,000 active | inhibition, % at 10 µM | purified PvdQ acylase; in the data active = inhibition above about 30%, passing the limit was not always enough;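 note: 0% = vehicle neutral wells and 100% = reference inhibitor wells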
ERAP1 inh: human ERAP1 aminopeptidase inhibitors, primary screen, biochemical, single point, plate reader; recombinant ERAP1, Leu-AMC fluorescence, 60 min; inhibition, % at 10.7 µM; 0.15% of 340,000 active;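 active = mean replicate inhibition of at least 30%, or all replicates individually reaching that 30% level; inactive = mean below 30% and not every replicate reaching it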;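 note: 0% = neutral control wells and 100% = L-leucinethiol positive control wells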
Target sequence (Q9NZ08 whole entry, looked up): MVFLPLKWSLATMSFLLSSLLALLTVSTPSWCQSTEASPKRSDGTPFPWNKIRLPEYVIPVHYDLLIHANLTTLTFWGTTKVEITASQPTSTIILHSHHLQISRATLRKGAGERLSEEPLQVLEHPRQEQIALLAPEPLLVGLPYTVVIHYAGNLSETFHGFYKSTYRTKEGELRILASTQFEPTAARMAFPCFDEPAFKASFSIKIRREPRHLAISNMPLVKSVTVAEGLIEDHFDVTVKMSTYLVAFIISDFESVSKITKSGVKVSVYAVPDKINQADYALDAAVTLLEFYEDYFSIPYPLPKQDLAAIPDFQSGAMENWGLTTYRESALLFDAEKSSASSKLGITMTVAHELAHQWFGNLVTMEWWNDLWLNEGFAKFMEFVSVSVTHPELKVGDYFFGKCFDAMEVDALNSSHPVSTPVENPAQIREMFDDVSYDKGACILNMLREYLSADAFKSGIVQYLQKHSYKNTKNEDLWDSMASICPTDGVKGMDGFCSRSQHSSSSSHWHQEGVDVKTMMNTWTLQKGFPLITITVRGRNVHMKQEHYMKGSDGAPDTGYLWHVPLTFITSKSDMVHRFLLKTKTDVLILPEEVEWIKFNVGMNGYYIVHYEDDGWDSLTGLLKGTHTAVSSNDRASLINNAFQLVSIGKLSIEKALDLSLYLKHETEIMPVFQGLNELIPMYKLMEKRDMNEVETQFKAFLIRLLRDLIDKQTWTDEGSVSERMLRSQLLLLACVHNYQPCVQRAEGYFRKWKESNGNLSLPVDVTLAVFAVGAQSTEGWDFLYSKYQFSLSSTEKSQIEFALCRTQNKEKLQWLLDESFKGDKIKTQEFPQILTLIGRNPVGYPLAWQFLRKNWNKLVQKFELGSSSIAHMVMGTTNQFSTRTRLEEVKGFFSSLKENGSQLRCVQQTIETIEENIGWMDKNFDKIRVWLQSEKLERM
F508del corr: F508del CFTR correction, initial screen, CFBE line, single point; CFBE cells, YFP halide quenching; stimulated with forskolin plus potentiator P3; % fluorescence drop versus neutral controls; AID 720511, 2013; 0.36% of 350,000 active; activity (quench increase), % at 7.58 µM;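 active = mean added fluorescence quench of at least 8% versus neutral control, with both replicates also reaching 8%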;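 note: cells transiently co-express mutant CFTR-F508del with the halide-sensitive YFP; corrector assay measuring rescue of mutant channel to the surface after 24 h compound exposure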
ARNT-TACC3 inh: disruptors of ARNT/TACC3 protein interaction, primary screen, biochemical, AlphaScreen, single concentration. inhibition, % at 9.99 µM. 0.66% of 390,000 active. AlphaScreen His-ARNT PAS-B/GST-TACC3 binding, luminescence; TACC3 fragment carries E629A point mutation. AID 623870, 2012. Transforming acidic coiled-coil-containing protein 3 (Homo sapiens), Q9Y6A5;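 active = mean inhibition of replicates at least 50% and at least half of replicates each reaching 50%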;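 note: 0% = complete ARNT plus TACC3 wells and 100% = ARNT alone without TACC3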
* hit, by the source's call; i = inactive; nt = no result given.

SMILES	Ecoli rRNA inh	PvdQ inh	ERAP1 inh	F508del corr	ARNT-TACC3 inh
O=C(C[C@H]1C=C[C@H](NS(=O)(=O)c2ccc(F)cc2)[C@@H](CO)O1)NC1CCCCC1	-0.8	nt	6.1	-0.3	2.1
C[C@H]1CN([C@@H](C)CO)C(=O)c2c(c3ccccc3n2C)-c2ccccc2CO[C@@H]1CN(C)CC1CC1	-3.7	nt	-5.5	-0.3	-4.7
CCCN=Cc1c(CCC)[nH]n(-c2nc3ccccc3s2)c1=O	nt	23.5	nt	nt	-2.7
Cc1ccc(SCC(=O)Nc2ccccc2N2CCOCC2)cc1	-27.7*	-11.5	4.0	0.9	2.6
C[N+]1(CC2COC3(CCCCC3)O2)CCCC1 (stereo not given)	9.3	-2.4	80.7*	0.3	nt
Cc1cc(C)nc(N(C#N)Cc2ccc(Cl)cc2)n1	-38.6	35.7*	-0.3	0.3	6.1
O=C(Nc1cccc(-c2cn3ccccc3n2)c1)c1ccccc1	-31.5*	4.7	0.1	1.7	nt
O=C(O)CCCNc1cc(N2CCN(C(=O)c3ccco3)CC2)c2noc3c2c1C(=O)c1ccccc1-3	-8.9	-3.7	9.5	-1.5	45.7*
C[C@@H]1CN([C@@H](C)CO)C(=O)c2cc(NC(=O)Nc3ccc(F)cc3)ccc2O[C@@H](C)CCCCO[C@H]1CN(C)Cc1ccc(Cl)c(Cl)c1	2.9	nt	0.9	-1.9	48.1*
COc1ccc(C(=O)N2C[C@@H]3[C@H](c4ccccc42)[C@@H](CO)N3Cc2ccc3c(c2)OCO3)cc1	-6.2	nt	1.1	-3.7	1.2
CO[C@H]1CN(C)C(=O)c2cc(NC(C)=O)ccc2OC[C@H](C)N(Cc2cc(F)ccc2F)C[C@@H]1C	1.0	nt	1.0	0.9	-1.1
CSc1nc(C)c(C(=O)Nc2ccccc2)c(C)c1C#N	-21.0*	11.1	-1.9	-1.4	-3.7
CCCC(=O)Nc1ccc2c(c1)C(=O)N(C)[C@H]1CC[C@@H](CC(=O)NCc3ccccc3Cl)O[C@@H]1CO2	-1.6	nt	0.9	-4.2	-1.0
Oc1ccc(/C=N/n2c(-c3ccco3)csc2=Nc2cccnc2)c(O)c1	nt	-7.5	nt	nt	64.2*
CN(C)C(=O)C[C@H]1CC[C@@H]2[C@H](COC[C@@H](O)CN2CC2CCCCC2)O1	2.8	nt	1.3	-0.8	3.9
COc1ccc(Nc2nc(N)nc(CSC(=S)N3CCCCC3C)n2)cc1 (stereo not given)	-22.4*	-18.8	5.3	2.6	6.5
Cc1noc(C)c1NC(=O)Nc1ccc2c(c1)C(=O)N([C@@H](C)CO)C[C@@H](C)[C@@H](CN(C)C(=O)Nc1c(C)noc1C)OCCCC[C@@H](C)O2	1.0	nt	-2.7	2.1	-0.5
CCOC(=O)N1CCC(NC(=O)c2cc3c(-c4cccc(OC)c4)nn(C)c3s2)CC1	nt	-14.5	nt	nt	-5.5
C[C@H]1CN([C@@H](C)CO)C(=O)c2cc(NS(=O)(=O)c3ccc(Cl)cc3)ccc2O[C@H]1CN(C)C(=O)Nc1cccc2ccccc12	1.1	nt	-1.1	-2.2	3.3
CN(C)CCCNC(=O)C[C@@H]1C=C[C@H](NC(=O)c2ccccc2F)[C@@H](CO)O1	1.5	nt	4.5	0.3	26.3
COC(=O)Nc1ccc(SCC(=O)c2ccccc2)cc1	-25.3*	0.4	0.9	2.7	4.3
CCN(CC(=O)Nc1ccccc1OC)CC(=O)Nc1ccccc1-c1ccccc1	-32.0*	-13.8	-0.7	-0.7	-6.2
COc1ccc(CN(C)C[C@@H]2OCc3cn(nn3)CCCC(=O)N([C@H](C)CO)C[C@H]2C)cc1	0.1	nt	-0.1	1.5	-12.8
C/C=C/c1ccc([C@H]2[C@@H](CNC(=O)CC)N(C(=O)COC)[C@H]2CO)cc1	3.4	nt	1.3	14.4*	-6.2
Cc1cccc(S(=O)(=O)NC[C@H]2CC[C@@H]3NC[C@@H]3O2)c1	nt	nt	0.0	-0.5	nt
SMILES	Ecoli rRNA inh	PvdQ inh	ERAP1 inh	F508del corr	ARNT-TACC3 inh
Cc1nnsc1-c1onc(C)c1C(=O)Nc1cc(Cl)cc(Cl)c1	-33.0	-13.4	nt	1.6	1.4
O=C(O)c1cnc2ccccc2n1	nt	-6.3	nt	nt	-5.0
C[C@@H]1CN([C@H](C)CO)C(=O)Cc2cc(NS(C)(=O)=O)ccc2O[C@H]1CN(C)S(=O)(=O)c1cn(C)cn1	2.1	nt	nt	-0.4	-0.8
O=C(O)CC(c1cccc(C(F)(F)F)c1)N1CCS(=O)(=O)CC1 (stereo not given)	7.9	-2.7	6.4	1.0	-4.8
CC12CCC(CC1O)C2C(=O)O (stereo not given)	10.7	nt	-2.2	8.2*	nt
Cc1ccc(S(=O)(=O)N(C)C[C@@H]2Oc3ccc(NS(=O)(=O)c4cccs4)cc3CC(=O)N([C@H](C)CO)C[C@H]2C)cc1	-4.3	nt	-2.8	1.0	5.9
Cc1cc(NC(=O)c2ccc([N+](=O)[O-])cc2Cl)no1	9.8	40.3*	0.4	0.1	4.2
COc1ccccc1OCC(O)CN1C(=O)NC(C)(C)C1=O (stereo not given)	6.7	-13.7	-0.7	9.4*	nt
COc1cc2c(cc1Cl)C(=O)C(F)(c1ccccc1)C(=O)N2 (stereo not given)	-28.8*	-4.4	8.7	0.2	-2.7
Cc1ccc(-c2csc3ncn(CC#N)c(=O)c23)cc1C	-9.6	8.2	2.2	10.4*	-5.3
CN(CC(=O)NCCc1ccc(S(N)(=O)=O)cc1)CC(=O)Nc1ccc(Cl)c(C(F)(F)F)c1	-14.9	10.6	4.5	12.8*	nt
CC(=O)c1ccc(NC(=O)COC(=O)c2c3c(nc4ccccc24)/C(=C\c2cccs2)CCC3)cc1	2.3	11.1	-2.4	9.1*	-3.8
C[C@H](CO)N1C[C@H](C)[C@H](CN(C)S(=O)(=O)c2ccccc2)Oc2ccc(NS(=O)(=O)c3ccc(F)cc3)cc2C1=O	1.5	nt	nt	3.3	25.1
CC(C)NC(=O)NCC[C@H]1CC[C@@H](NS(=O)(=O)c2ccccc2)[C@@H](CO)O1	2.4	nt	-2.4	-1.2	nt
O=S(=O)(Nc1cccc2ccccc12)c1cccc2nonc12	-27.4*	11.8	2.2	2.4	-4.2
O=C(NC(=S)Nc1ccccc1N1CCN(C(=O)c2ccccc2)CC1)c1ccccc1F	-4.9	-3.4	-3.5	3.3	-3.3
C[C@@H]1CN([C@H](C)CO)C(=O)c2cc(NC(=O)NC3CCCCC3)ccc2O[C@@H]1CN(C)S(=O)(=O)c1ccc(F)cc1	-2.1	nt	1.6	-2.4	1.2
CCNC(=O)[C@@H]1[C@@H](CO)[C@@H]2Cn3c(ccc(-c4ccccc4F)c3=O)[C@H]1N2CC1CC1	-0.8	nt	-3.3	-0.5	13.3
COc1ccc(N2CCN(CCS(=O)(=O)c3cc(Cl)ccc3Cl)CC2)cc1	-21.6*	-12.0	-0.5	-3.1	nt
